Screening results deposited in PubChem BioAssay by National Center for Advancing Translational Sciences (NCATS).
Rows were chosen to be rich in hits. Some 4% of all compounds tested hit in one or more screens of this group.
TRHR agonist = qHTS for Small Molecule Agonists and Allosteric Enhancers of Human TRH Receptor: Primary Screen for Agonists; Thyrotropin-releasing hormone receptor (Homo sapiens), P34981; TRHR cells, calcium flux fluo-8, FDSS agonist mode; activation, % at 2 µM; actives 0.18% (n = 360,000); note: 0% is about no effect
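TRHR-expressing cells loaded with fluo-8 calcium dye; 23 nL library compound pin-transferred, kinetic FDSS fluorescence (Ex 480/Em 530) recorded about 180 s for agonist-induced calcium release, before a 10 nM TRH EC20 addition for potentiator mode.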
TRHR PAM = qHTS for Small Molecule Agonists and Allosteric Enhancers of Human TRH Receptor: Primary Screen for Enhancers. AID 493056, 2011. Thyrotropin-releasing hormone receptor (Homo sapiens), P34981. enhancement, % at 2 µM. TRHR cells, fluo-8 calcium fluorescence, EC20 TRH enhancement. actives 0.66% (n = 360,000); in the data active = enhancement above about 30%; note: 0% is about no effect
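Enhancer read-out: after compound pinning and an initial kinetic agonist-mode read, an EC20 of TRH (10 nM final) was injected and fluo-8 calcium signal (Ex 480/Em 530) followed at 1 s/cycle for 100 cycles in TRHR-expressing cells.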
D1 PAM = Potentiators of Human D1 Dopamine Receptor: qHTS; HEK293 TREx D1 cells, calcium flux, dopamine EC20 potentiation; potentiation, % at 10 µM; actives 0.036% (n = 360,000); in the data active = potentiation above about 30%; note: 0% is about no effect
Target sequence (P21728 whole entry, looked up): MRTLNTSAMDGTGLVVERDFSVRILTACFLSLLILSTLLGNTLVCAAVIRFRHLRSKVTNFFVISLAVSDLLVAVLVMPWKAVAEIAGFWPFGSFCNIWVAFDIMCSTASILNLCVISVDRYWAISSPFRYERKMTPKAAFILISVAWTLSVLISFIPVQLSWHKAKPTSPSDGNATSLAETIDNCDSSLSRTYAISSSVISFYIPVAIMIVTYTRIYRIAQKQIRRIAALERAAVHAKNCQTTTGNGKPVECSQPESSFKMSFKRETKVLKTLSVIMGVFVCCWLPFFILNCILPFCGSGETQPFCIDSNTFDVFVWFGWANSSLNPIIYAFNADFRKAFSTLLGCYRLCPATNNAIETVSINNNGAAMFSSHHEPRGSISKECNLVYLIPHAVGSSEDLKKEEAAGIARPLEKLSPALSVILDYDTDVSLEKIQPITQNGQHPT
Glioma ERSR ind = qHTS for Inducers of the Endoplasmic Reticulum Stress Response (ERSR) in Human Glioma: qHTS. U87-MG GRP78 promoter luciferase reporter, 16 h. actives 0.02% (n = 420,000). Potency, µM, inactives show top-dose activation, actives largely listed as activators; active = well fitted activation curve with a large enough effect; note: potency is the fitted concentration of half-maximal effect; series mostly up to about 76 µM; % of control where 0% means no effect; nearly all actives have a fitted effect of over 35% in size
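Stably transfected U87-MG human glioma cells carrying a GRP78-based luminescent sensor were seeded at 1000 cells/well, pin-dosed with compounds and incubated 16 h. Luciferase reagent was then added, and end-point luminescence was read after 10 min at room temperature.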
D1 ag = Allosteric Agonists of the Human D1 Dopamine Receptor: qHTS. D(1A) dopamine receptor (Homo sapiens), P21728. HEK293 T-REx D1 cells, calcium flux, agonist mode. activation, % at 2 µM. actives 1% (n = 360,000). AID 504660, 2011; note: 0% is about no effect
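Tetracycline-induced HEK293 TREx D1 cells, force-coupled to calcium signalling, were dye-loaded with a no-wash calcium kit. Compound was pin-added after a 10 s baseline. Fluorescence was read kinetically at 1 cycle/s for 180 s, with calcium rises flagged as agonism.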
D1 antag = Antagonist of Human D 1 Dopamine Receptor: qHTS. HEK293 TREx D1 cells, calcium flux, dopamine EC80; stronger effect = lower value. AID 504652, 2011. activity change, negative = inhibition, % at 10 µM. D(1A) dopamine receptor (Homo sapiens), P21728. actives 3.2% (n = 360,000); in the data active = activity change below about -30%; note: % is set by controls: 0 for no effect and ±100 for the full control effect
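HEK293 T-REx cells expressing inducible, force-coupled D1 receptor; no-wash Ca dye, 30–90 min RT. Cmpd → 180 s read at 1 Hz → EC80 DA → 180 s read.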
The depositor's hits bear a star; . = not tested or not shown; ! = repeats disagree. Cut-off read from the data, not from the text of the source, unless noted: active = activation above about 30%; inactive = the rest.

SMILES | TRHR agonist | TRHR PAM | D1 PAM | Glioma ERSR ind | D1 ag | D1 antag
OC(COc1ccc(Br)cc1)CN1CCN(c2ccccc2)CC1 (configuration not stated) | 1 | -2 | -6 | -4% | 12 | -46*
CC(=O)Nc1ccc2nc(CN3CCN(Cc4ccc(F)cc4)C(CCO)C3)ccc2c1 (configuration not stated) | 0 | 36* | 3 | -2% | 3 | -4
CC1=C(/C=C/C(C)=C/C=C/C(C)=C/C(=O)O)C(C)(C)CCC1O (configuration not stated) | . | . | . | -4% | . | .
CCOc1ccccc1CNS(=O)(=O)c1cnc(N)nc1 | 0 | 1 | -5 | -3% | 2 | -10
Cc1ccc(C(=O)Cn2cnc3ccccc3c2=O)cc1C | 0 | 7 | -3 | 10% | 43* | -17
O=C(CCC1CCCN(C(=O)CCC(F)(F)F)C1)NCc1ccc(F)c(F)c1 (configuration not stated) | 0 | 21 | 3 | 5% | 5 | -6
O=C(c1ccco1)N1CCN(C(=O)c2ccccc2OCc2ccccc2)CC1 | . | . | . | -2% | . | .
COC(=O)c1ccc(Cn2ncc3c4sc(C)cc4n(C)c3c2=O)cc1 | -1 | -5 | -3 | . | 6 | 0
CC1CCN(CCCNC(=O)c2ccc3c(=O)n(Cc4ccc(Cl)cc4)c(=S)[nH]c3c2)CC1 | 1 | -7 | -8 | -3% | 12 | 0
C=C1C=C(Br)C2(OCCCO2)[C@H]2OC12 (some centres not stated) | . | . | . | -5% | . | .
CC1CCN(CCCNC(=O)c2nn(C)c3c2CS(=O)(=O)c2ccccc2-3)CC1 | 1 | -3 | -2 | -3% | 1 | -10
O=C1c2cccc3cccc(c23)C(=O)N1Cc1cccnc1 | -3 | 3 | -6 | -3% | 2 | 20
O=C(Cc1ccccc1)NC(=S)Nc1ccc2oc(-c3ccccc3)nc2c1 | 0 | -6 | -5 | . | 2 | -5
Cc1ccc(CN2C(=O)C(=O)c3cc(Br)cc(C)c32)cc1 | 7 | -26 | -4 | -9% | 28 | -49*
CCS(=O)(=O)c1nn2c(N)c(/C=C3/C=CC(=O)C(OC)=C3)c(=O)nc2s1 | 15 | 7 | -3 | -4% | 31* | 13
O=[N+]([O-])c1ccc(-n2nnnc2-c2ccccc2)cc1 | 0 | 36* | 1 | -3% | -4 | -7
CCOC(=O)c1ccc(NC(=O)NCc2ccccc2)cc1 | 0 | -10 | -6 | -1% | 7 | -9
CNC(=S)N(CCc1c(C)[nH]c2ccccc12)Cc1ccco1 | 0 | 15 | -10 | 2% | 4 | -38*
CCOc1ccc(NC(=O)CN(C)C(=O)c2ccccc2Cc2ccccc2)cc1OCC | 0 | 9 | . | -3% | 6 | -45*
Cc1cc(C)c(S(=O)(=O)NCCc2sc(-c3cccnc3)nc2C)c(C)c1 | 0 | -1 | -8 | 0% | 2 | -21
COc1ccc(NC(=O)C(CC(=O)O)C(C)c2ccccc2)cc1 (configuration not stated) | 0 | -2 | 5 | -2% | 7 | -39*
CC(=O)c1ccc(F)c(-c2cc(C)cc3c2OC(CNC(=O)C[C@@H]2C[C@@H](C)NC(=S)N2)C3)c1 (some centres not stated) | . | . | . | 0% | . | .
COc1ccc(CCNC(=O)Nc2cccc([N+](=O)[O-])c2)cc1 | -1 | -4 | -6 | 0% | 15 | -34*
CCOC(=O)c1cnc2ccc(Cl)cc2c1Nc1ccc(S(=O)(=O)Nc2ncccn2)cc1 | 0 | 6 | -5 | -4% | 0 | 7
N#Cc1cc2ccccc2nc1SCC(=O)Nc1ccc(S(=O)(=O)N2CCCC2)cc1 | 9 | -2 | 5 | -2% | 41* | -5
SMILES | TRHR agonist | TRHR PAM | D1 PAM | Glioma ERSR ind | D1 ag | D1 antag
COC(=O)c1cn(-c2ccccc2)c(C)c1C(=O)OC | 0 | 6 | -4 | -4% | 50* | 5
S=c1sc2c(Cl)ncnc2n1-c1ccccc1 | 2 | -2 | -12 | -13% | 2 | -44*
Cc1ccc2c(c1)CCCN2C(=O)c1cc(C)on1 | 0 | -6 | -6 | 0% | 0 | -5
O=C(NCC1CCCO1)C1CC(c2ccc(Cl)c(Cl)c2)=NO1 (configuration not stated) | 1 | 6 | -11 | 3% | 15 | -32*
CC(C)(C)NC(=O)CSc1nc(-c2ccc(F)cc2)cs1 | -2 | -2 | 0 | 1% | 2 | 3
COc1cccc(NC(=O)CN(C)C(=O)c2ccccc2-c2nc3ccccc3s2)c1 | 0 | -7 | -9 | -1% | 2 | 13
CN(C)C(CNC(=O)Cc1cccc(C(F)(F)F)c1)c1ccccc1 (configuration not stated) | 1 | -1 | -7 | -2% | 3 | -12
Cc1ccc2nc(N(CCCN(C)C)C(=O)c3ccc(S(=O)(=O)N4CCCCCC4)cc3)sc2c1 | 3 | 2 | 0 | -10% | 38* | 1
CCc1nc2cc(C(=O)N[C@H]3CCCCNC3=O)cc(NC(=O)c3ccccc3OC)c2n1C | . | . | . | -2% | . | .
COc1ccc(CCC(C)NC2C3CC4CC(C3)CC2C4)cc1 (configuration not stated) | 1 | 6 | 0 | -1% | 10 | -71*
COc1ccc(NC2C[C@H]3CCCC(=O)N4CC[C@@H](C2)[C@@H]34)cc1 (some centres not stated) | . | . | . | 50µM* | . | .
CC(NCc1cccc(OCc2ccccc2)c1)C(O)c1ccccc1 (configuration not stated) | 2 | -3 | -3 | -2% | 42* | .
N#CC(C(=O)OCc1ccccc1)c1nc2ccccc2nc1N1CCOCC1 (configuration not stated) | 6 | 1 | 4 | -1% | 33* | 8
COc1ccc(C(=O)Nc2c(N)nc(SCC(=O)NCC3CCCO3)[nH]c2=O)cc1 (configuration not stated) | 1 | 9 | 3 | 1% | 1 | 9
NC(=O)Nc1ccc(Oc2ncc(C(F)(F)F)cc2Cl)cc1 | 0 | -1 | -5 | 1% | 2 | -26
